Screening data deposited in PubChem by National Center for Advancing Translational Sciences (NCATS).
VP16 counter: VP16 counterscreen qHTS for inhibitors of ROR gamma transcriptional activity. Drosophila S2 Gal4-VP16 UAS-luciferase, luminescence, 20 h. Potency, µM (top dose mostly 53.6 µM), for the others: at the highest dose activity, negative = inhibition, actives largely listed as inhibitors. actives 3.5% (n = 310,000). AID 2546, 2010;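 note: Gal4-VP16 expression switched on by copper sulfate through the metallothionein promoter; potency is the fitted concentration of half-maximal effect; nearly all actives have a fitted effect of over 50% in size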
TDP1 cell noCPT: qHTS for Inhibitors of human tyrosyl-DNA phosphodiesterase 1 (TDP1): qHTS in cells in absence of CPT. DT40 Tdp1-/- hTDP1 cells, no CPT, ATP luminescence, 48 h. Potency, µM (titrated, usually from 46.2 µM), inactives show at the top dose activity change, negative = growth inhibition, most hits filed as inhibitors. actives 15% (n = 420,000); note: potency is the fitted concentration of half-maximal effect; nearly all actives have a fitted effect of over 55% in size
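Compound effects on proliferation are scored in DT40 Tdp1-/-;hTDP1 cells in the absence of CPT. ATP levels (CellTiter-Glo luminescence) are recorded after a ≥48 hr, 37 °C incubation.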
RORg inh: qHTS for inhibitors of ROR gamma transcriptional activity; Nuclear receptor ROR-gamma (Mus musculus), P51450; Drosophila S2 Gal4-RORgamma UAS-luciferase reporter, 20 h; Potency, µM (series often up to 53.6 µM), for inactives: at the top dose activity change, negative = inhibition, usual class: inhibitors; actives 5.4% (n = 310,000); AID 2551, 2010; note: potency is the fitted concentration of half-maximal effect; nearly all actives have a fitted effect of over 60% in size
Target sequence (P51450 whole entry, looked up, the tested form may be a part): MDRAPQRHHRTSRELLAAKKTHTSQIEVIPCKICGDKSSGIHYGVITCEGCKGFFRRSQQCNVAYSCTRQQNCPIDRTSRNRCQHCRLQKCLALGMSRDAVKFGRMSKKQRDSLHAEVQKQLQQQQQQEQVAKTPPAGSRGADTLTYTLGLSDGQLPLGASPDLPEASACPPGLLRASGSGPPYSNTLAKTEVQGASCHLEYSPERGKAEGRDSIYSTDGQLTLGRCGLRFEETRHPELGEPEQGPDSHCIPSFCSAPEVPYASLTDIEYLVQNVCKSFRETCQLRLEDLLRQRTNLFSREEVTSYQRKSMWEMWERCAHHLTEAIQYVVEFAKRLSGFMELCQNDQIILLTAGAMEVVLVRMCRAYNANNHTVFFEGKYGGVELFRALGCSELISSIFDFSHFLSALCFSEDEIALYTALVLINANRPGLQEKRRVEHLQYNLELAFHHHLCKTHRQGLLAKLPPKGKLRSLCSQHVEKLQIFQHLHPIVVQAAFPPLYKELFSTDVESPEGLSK
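Stable Schneider cell line, Gal4 DNA-binding domain fused to ROR gamma, UAS-luciferase. Cmpd 1 hr RT → CuSO4 700 uM final → 20 hr RT → luciferase reagent 10 min → luminescence.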
ELG1 DNA repair: qHTS screen for small molecules that inhibit ELG1-dependent DNA repair in human embryonic kidney (HEK293T) cells expressing luciferase-tagged ELG1; Potency, µM (highest dose often 46.1 µM), without a hit: top-dose activity change, negative = inhibition, hits mostly inhibitors; actives 2.3% (n = 330,000); HEK293T ELG1-luciferase reporter, luminescence, 16 h; DNA damage induced by 5-fluorouridine; AID 504467, 2011; note: potency is the fitted concentration of half-maximal effect; nearly all actives have a fitted effect of over 55% in size
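Step one: seed 2,000 cells per well. Step two: pin-transfer compound or DMSO alongside 5-fluorouridine. Step three: incubate 16 hr, 37 °C, 5% CO2. Step four: add ONE-Glo, wait 30 min, read luminescence.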
IL1B secr inh: qHTS for Inhibitors of Inflammasome Signaling: IL-1-beta AlphaLISA Primary Screen | THP-1 LPS/ATP IL-1B secretion, AlphaLISA, 16 h; hits give low values | activity change, % at 57.5 µM | actives 4.7% (n = 360,000) | AID 743279, 2014; in the data active = activity change below about -50%; inconclusive = mostly about -30% to -49%
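THP-1 cells pretreated 1 hr with compounds (up to 57.5 uM final), then stimulated with LPS (250 ng/mL final) plus ATP (1.25 mM final); secreted IL-1B measured by AlphaLISA after 16 hr, decreased signal indicating inhibition.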
TDP1 cell CPT: qHTS for Inhibitors of human tyrosyl-DNA phosphodiesterase 1 (TDP1): qHTS in cells in presence of CPT. chicken DT40 Tdp1-/-;hTDP1 cells + 20 nM CPT, ATP luminescence, 48 h. Potency, µM (highest dose often 46.2 µM), for inactives: top-dose activity change, negative = growth inhibition, actives largely listed as inhibitors. actives 12% (n = 420,000); note: potency is the fitted concentration of half-maximal effect; nearly all actives have a fitted effect of over 55% in size
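Chicken DT40 Tdp1-/- cells complemented with human TDP1, 400 cells/well, exposed to compounds plus 20 nM camptothecin for at least 48 h at 37 C; viability read as ATP content by CellTiter-Glo luminescence.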
Starred values were filed as active, the others as inactive; ? = inconclusive; . = not tested or not shown; ! = not active in a repeat; [ ] = dose if it differs, or a comment. A selection: hits, their analogues and other compounds. The true share with any hit is near 21%. Unless noted, calls come from the whole dose curve; as a rule, active = well fitted curve in the direction sought with a large enough effect; inconclusive = small, poorly fitted or top-dose-only effect, or another doubt; inactive = no such curve, though single readings can be large; an effect the other way counts as inactive or inconclusive. % is set by controls: 0 for no effect and ±100 for the full control effect.

SMILES	VP16 counter	TDP1 cell noCPT	RORg inh	ELG1 DNA repair	IL1B secr inh	TDP1 cell CPT
CC(C)(C)c1ccc(C(=O)NNC(=O)CCc2ccccc2)cc1	.	-9%	.	.	-2	3%
CCCOc1ccccc1OCC(=O)N1CCN(S(=O)(=O)c2ccc(Cl)cc2)CC1	.	-13%	.	?	-3	-26%
COc1ccc(OC)c(C(c2nnnn2C2CCCC2)N2CCN(c3ccc(F)cc3)CC2)c1 (stereo not drawn)	-18%	?	-7%	-13%	-6	?
CCCS(=O)(=O)Nc1cc(-c2cn3cccc(C)c3n2)ccc1C	.	18µM*	.	.	.	?
C/C(=N\NC(=O)c1cccc(Br)c1)c1cccnc1	11%	2%	-43%	18%	-1	-11%
CCCc1cc(=O)[nH]c2nnc(SCC(=O)Nc3cccc(NC(C)=O)c3)n12	.	?	.	8%	0	?
CC(C)CC(NC(=O)CCl)c1ccccc1 (stereo not drawn)	-7%	?	-19%	?	-6	-27%
COc1ccc2[nH]c(C(=O)N/N=C/c3ccccc3OC)cc2c1	-14%	9.2µM*	-5%	?	0	7.3µM*
COc1ccc(CNC(=O)CN(c2ccc(C)cc2)S(=O)(=O)c2c(C)nn(C)c2C)cc1	6%	-20%	-2%	12%	21	-22%
CC(C)Cc1ccc(C(C)C(N)=Nc2ccc(O)cc2)cc1 (stereo not drawn)	.	16µM*	.	.	.	26µM*
O=C(CCN1C(=O)C2CCCCC2C1=O)Nc1nc(-c2ccc(F)c(F)c2)cs1 (stereo not drawn)	-9%	18µM*	30%	19%	?	?
O=C(CSC1=NCCS1)Nc1cccc2ccccc12	2%	16µM*	20%	-7%	-5	?
CCCN(C(=O)COC(=O)CCOc1ccccc1C)c1c(N)n(Cc2ccccc2)c(=O)[nH]c1=O	-29%	-10%	-45%	-4%	25	-11%
O=C(NCc1ccc(C(F)(F)F)cc1)c1ccc(-c2cccnc2)c2ccoc12	.	?	.	.	0	?
O=C1CCCC2=C1C(c1ccc(Cl)cc1)C1C(=O)c3ccccc3C1=N2 (stereo not drawn)	-1%	?	-7%	-28%	-55*	?
CC(=O)c1c(N2CCN(Cc3ccc4c(c3)OCO4)CC2)nc(=S)n(-c2ccccc2)c1C	-10%	18µM*	6%	8%	-2	?
CCN(CC)CCCNC(=O)c1nn(-c2ccc(OC)c(Cl)c2)c(=O)c2c1c1ccccc1n2C	.	16µM*	.	.	.	?
CCCCn1nnnc1C(c1ccccc1)N1CCN(c2c(Cl)cncc2Cl)CC1 (stereo not drawn)	.	16µM*	.	.	0	?
Oc1ccc(/C=N/n2c(-c3ccco3)csc2=Nc2cccnc2)c(O)c1	-28%	15µM*	7%	?	21	12µM*
COc1cccc(Nc2c(Nc3cccc(OC)c3)c(=O)c2=O)c1	-8%	4%	8%	10%	14	4%
Cc1ccc(CN2CCN(Cc3ccco3)CC2)cc1	-4%	-6%	-13%	-8%	7	?
COC(=O)c1c(SC)nc2ccccc2c1OCc1ccccc1C	.	13µM*	.	.	.	?
Cc1cccc(-c2cccc(NC(=O)C3CCCN(C(=O)c4cccnc4)C3)c2)c1 (stereo not drawn)	3%	15µM*	39%	?	-6	18µM*
CCN(CC)S(=O)(=O)c1ccc(N2CCOCC2)c(NC(=O)c2c3c(nc4ccccc24)CCC3)c1	-4%	15µM*	-5%	13µM*	6	15µM*
Cc1ccc(CN2C(=O)CCC2(C)c2nnnn2-c2c(C)cccc2C)cc1 (stereo not drawn)	.	16µM*	.	.	15	18µM*
SMILES	VP16 counter	TDP1 cell noCPT	RORg inh	ELG1 DNA repair	IL1B secr inh	TDP1 cell CPT
CCCCNC(=O)c1cn(CC(C)C)c(=O)c2c1c1ccccc1n2C	-8%	-6%	-4%	0%	26	7%
C#CCCCO/N=C1/[C@H]2O[C@@H]2[C@@H](O)[C@H]2[C@H]1CCn1c(=O)n(-c3ccccc3)c(=O)n12	13%[10 µM]	.	-5%[10 µM]	.	.	.
CCCNc1nc(NCC)nc(OC)n1	-1%	5%	10%	?	-9	4%
O=C1CN(S(=O)(=O)c2cc(Br)ccc2Br)CCN1	.	1%	.	?	26	-16%
COc1ccc(C(=O)NC(=S)Nc2cccc(Cl)c2N2CCOCC2)cc1[N+](=O)[O-]	5µM*	?	1.8µM*	?	10	?
CCN(CCO)CCCC(C)Nc1ccnc2cc(Cl)ccc12 (stereo not drawn)	-9%	4.1µM*!	-7%	.	.	2.6µM*
O=C(Cn1cncn1)N1CCOc2ccc(CN3CCN(c4ccccc4)CC3)cc2C1	.	3%	.	.	.	14%[9.04 µM]
